Our source for the displacement values is PubChem BioAssay AID748 (Sanford-Burnham Center for Chemical Genomics, 2007).

About 100 (0.1%) of roughly 96,000 compounds were called active. The full list was thinned out, with actives kept by preference. Measured potencies and affinities stand elsewhere. Unmarked numbers belong to inactive results.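 Rule for the calls: active = displacement above 50% at 20 µM plus a fluorescence interference ratio under 1.5; inactive = the rest.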

This assay addresses Bcl-2-like protein 10 (Homo sapiens) (UniProt Q9HD36). In words: Bcl-B/TR3 peptide binding disruption – biochemical, fluorescence polarization, FITC-TR3 peptide, selectivity assay for Bfl-1 inhibitor project, primary screen (AID 748).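 Note: plate controls were wells without compound for no effect and wells lacking Bcl-B protein for full effect.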 The note with it: FP displacement of FITC-TR3 peptide from Bcl-B; at 20 µM; hits give high values.
Consider `O=C1C(C=Nc2ccccc2O)=C(O)c2ccccc21`, for which the displacement is -6.7%.
Under `O=c1c2cc(N3CCOCC3)ccc2[nH]c(=S)n1CCCN1CCCC1` stands 13.1%.
Under `CCOc1ccc(C(=O)Nc2ccc(N3CCCC3)cc2)cc1` stands 35.5%; under `CCOC(=O)c1[nH]c(C)c(/C(O)=C2\C(=O)C(=O)N(CCCN3CCOCC3)C2c2cccnc2)c1C` (stereo not drawn), 5%; under `O=C(COC(=O)CCc1ccccc1)Nc1ncc(Cl)cc1Cl`, 24.2%.
Under `Cc1cc(NC(=O)COC(=O)C2CCN(S(=O)(=O)c3ccc(Cl)cc3)CC2)no1` stands 7.5%.
Take `COc1ccc(C2=Nn3c(nnc3-c3ccco3)SC2)cc1OC`: the displacement is 5.3%.
Under `COc1ccccc1OCC(=O)NCc1ccco1` stands 2.1%.
Regarding `CCc1nnc(NC(=O)C(=O)NCCOC(=O)c2ccccc2Cl)s1`, the displacement is -14.4%.
Under `Clc1ccc(Cn2ncc3c(NCCN4CCOCC4)ncnc32)cc1` stands -10.2%; under `CCOC(=O)C(Cc1ccccc1)NC(=O)Cn1nnc(-c2ccc(SC)cc2)n1` (stereo not drawn), -16.2%; under `Cc1nn(C)cc1CNC(=O)c1cccc(Cl)c1`, 3.4%.
Under `Cc1nn(-c2ccccc2)c(Cl)c1/C=N/Nc1ccc(S(=O)(=O)Nc2ccccc2C(=O)O)cc1[N+](=O)[O-]` stands 62.4% (active); under `Cc1c(C(=O)Nc2cccc3cccnc23)oc2ccccc12`, 10.7%; under `O=C(Nc1nc(-c2ccccn2)cs1)C1CC1`, -5.8%.
With `CCCSc1nc(N)c2c3c(sc2n1)CN(C)CC3`, the displacement is 26.6%.
Under `COc1cc(NC(=O)COC(=O)c2nc3nc(C)cc(C)n3n2)cc(OC)c1` stands 0.7%; under `CCCOP(=O)(OCCC)C(Nc1ccc(C(C)C)cc1)c1ccc([N+](=O)[O-])cc1` (stereo not drawn), 13.7%.
Under `CCn1c(SCC(N)=O)nc2sc3c(c2c1=O)CCCC3` stands 1.5%; under `O=C(COC(=O)C12CC3CC(CC(C3)C1)C2)Nc1ncc(Cl)cc1Cl`, 31.8%; under `O=C(Nc1cccc(C(F)(F)F)c1)c1ccc2nc(-c3ccco3)c(-c3ccco3)nc2c1`, 19.6%.
`CC(C)(C)C(=O)Nc1nc(C2CCCN2S(=O)(=O)c2ccc(Cl)cc2)cs1` (stereo not drawn): the displacement is -7.5%.
Under `CC(C)CC(=O)Nc1cccc(-c2nc3ccccc3o2)c1` stands 5.6%; under `Nc1csnc1C(=O)O`, 1.9%; under `O/N=C/c1cccn1-c1ccc(O)cc1`, 0.9%.
Under `Cc1ccc(Cl)c(OCC(=O)Nc2ccc3c(c2)OCCO3)c1` stands 1.3%; under `O=C(Nc1ccccc1C(=O)N1CCOCC1)c1noc2c1CCCC2`, -1.4%.
Turning to `NC(=O)C1c2ccccc2CSc2ccccc21` (stereo not drawn), the displacement was -22.4%.
Under `COc1ccc2nc(COC(=O)c3ccco3)c(C(C)=O)[n+]([O-])c2c1` stands 10.7%.
Under `Cc1ccc(C)n1-c1ccc(C(=O)O)cc1` stands 42.6%; under `CC(C)(C)C(=O)CSc1nccc(=O)[nH]1`, 2.2%; under `CN(C)S(=O)(=O)N(CC(=O)NCc1ccccc1)c1ccccc1`, 7.3%.
Next, `O=C1NC2(CCCCC2)NN1c1ccccc1`: -5.6%.
Turning to `CN(C)c1ccc(C2N(c3ccc(F)cc3)C(=O)C3CCCN32)cc1` (stereo not drawn), the displacement was -12.2%.
Under `CCOc1ccc(C(c2c(C)[nH][nH]c2=O)c2c(C)[nH][nH]c2=O)cc1OC` stands 8.5%.
Under `CC(C)CC(C(=O)Nn1cnnc1)N1C(=O)c2ccccc2C1=O` (stereo not drawn) stands -8.4%.
As to `Cc1ccc(S(=O)(=O)NCC(=O)OC(C)C(=O)Nc2ncc(Cl)cc2Cl)cc1` (stereo not drawn), the displacement was -1.5%.
Next, `COC(=O)c1ccccc1NC(=O)c1noc2c1CCCC2`: -7.7%; `CCCn1c(SCC(=O)NCCc2ccc(OC)c(OC)c2)nc2c1c(=O)n(C)c(=O)n2C`: -14.2%.
Next, `Cc1c(N2C(=O)c3ccccc3C2=O)c(=O)n(-c2ccccc2)n1C`: 3.3%; `Cn1c(N2CCN(C(=O)NCc3ccccc3)CC2)nc2ccccc21`: 6.9%.
Next, `Oc1ccc(C2=Nn3c(nnc3-c3ccco3)SC2)cc1O`: 56.6% (active).
Consider `Cc1ccc2oc(-c3cccc(NC(=O)c4ccc(Br)o4)c3)nc2c1`, for which the displacement is -23.6%.
Next, `O=C(CSc1ncccc1-c1nc2ccccc2[nH]1)N1CCN(c2ccccc2F)CC1`: -0.6%.
Under `COc1ccc(Cl)cc1C(=O)Nc1ccc(S(=O)(=O)N2CCCC2)cc1` stands -12.1%.
Next, `C/C(N)=C(/C#N)C(=O)CSc1nnc(Nc2cccc(C)c2C)s1`: -1.5%; `O=CNCCCc1nc2ccccc2n1Cc1cccc2ccccc12`: 1.8%.
On to `O=C(Nc1ccc(N2CCN(c3ccc(O)cc3)CC2)cc1)Oc1ccccc1`, for which the displacement is -11.2%.
Next, `O=C(OCC(=O)N1CCN(C(=O)c2ccco2)CC1)c1cc(-c2ccccc2)nc2ccccc12`: -78.6%.
On to `COC(=O)c1cccc(NC(=O)COC(=O)CSc2nc(C)cc(C)n2)c1`, for which the displacement is -13.3%.
Next, `COC(=O)CSc1nc2sc3c(c2c(=O)n1C1CCCCC1)CCN(C)C3`: -62.9%; `Cc1cccc(-n2nnc(C(=O)NCc3ccc4c(c3)OCO4)c2N)c1`: -4.7%.
Regarding `COC(=O)CSc1nc2sc3c(c2c(=O)n1-c1ccccc1)CCN(C)C3`, the displacement is 4.6%.
Under `CCOC(=O)CC(N)c1ccc(OC)cc1` (stereo not drawn) stands 14.7%; under `O=C(O)Cc1coc(-c2ccc(F)cc2)n1`, -15.2%.
Next, `CC1(CC(=O)O)SC(=O)NC1=O` (stereo not drawn): -6%; `O=C(c1coc(=O)c(Br)c1)N1CCCc2ccccc21`: 18%; `Cc1ccccc1C(=O)c1cccn1CC(=O)NCc1ccc2c(c1)OCO2`: -0.3%.
Next, `O=C(Nc1ccc(N2CCCCC2)cc1)c1ccccc1`: -3.3%.
With `CCOC(=O)c1ccc(NC(=O)C(C)N2C(=O)c3ccccc3C2=O)cc1` (stereo not drawn), the displacement is 14.6%.
Take `O=S(=O)(c1ccc(S(=O)(=O)N2CCCN(Cc3ccccc3)C2)cc1)N1CCCCCC1`: the displacement was 0.8%.
Next, `CC(/C=C/c1ccco1)=N/NC(=O)Cc1cccs1`: -47.4%; `C/C(N)=C(/C#N)C(=O)CSc1nc2ccc(C)cc2[nH]1`: 8.9%.
Next, `COc1ccc(OCC(=O)N/N=C/c2ccc(O[C@@H]3O[C@H](CO)[C@@H](O)[C@H](O)[C@H]3O)cc2)cc1`: -3.2%; `CCN(CCO)c1ccc(-n2c(N)c(C(=O)OC)c3nc4ccccc4nc32)cc1`: 12.6%; `CSc1nc(C)cc(NC(N)=O)n1`: -7.4%.
Under `Cc1ccc2cc(C3C(C#N)=C(N)Oc4c3ccc3cccnc43)c(=O)[nH]c2c1` (stereo not drawn) stands 5.4%; under `CCOC(=O)C1CCN(C(=O)Nc2ccc3nc(-c4ccco4)c(-c4ccco4)nc3c2)CC1`, 95.6%.
On to `COc1ccc(C2C(=O)N(C3CCCCC3)CC(=O)N2Cc2ccco2)cc1` (stereo not drawn), for which the displacement was -8.2%.
Under `COc1ccc(CC(=O)OCC(=O)Nc2ncc(Cl)cc2Cl)cc1` stands 41.3%; under `CC(=O)Nc1nnc(SCC(=O)NCCOc2ccccc2)s1`, -9.4%.
Under `COCCn1c(SCC(=O)Nc2nc(C)c(Cl)cc2Cl)nc2ccccc21` stands -7.3%; under `O=S1(=O)CCC(NS(=O)(=O)c2cccc3cccnc23)C1` (stereo not drawn), -3.6%; under `COc1c(/C=N/Nc2ccc([N+](=O)[O-])cc2[N+](=O)[O-])c(C)nn1-c1ccccc1`, -2.4%.
Next, `O=C(CCc1ccccc1)OCCN1CCOCC1`: 5.9%.
For `Cc1ccc2c(c1)c1c3n2CCN(C(=O)CN2CCN(C)CC2)C3CCC1` (stereo not drawn), the displacement is 15.1%.
Next, `O=c1c2cc(N3CCOCC3)ccc2[nH]c(=S)n1CCCN1CCCCC1`: 10.5%.
Next, `O=C(Nc1ccc2nn(-c3ccccc3)nc2c1)c1ccc2c(c1)OCO2`: -30.3%; `COc1ccc2c(c1)c(=O)oc1cc(OCC(=O)NC3CC3)ccc12`: -27.3%; `O=S(=O)(c1ccccc1)N1CCSC1c1ccco1` (stereo not drawn): -4.6%.
Under `Cc1cc(C(=O)NCCC2=CCCCC2)no1` stands -6.6%; under `Cc1cc(C)cc(OCC(=O)Nc2ccc(N3CCCC3)cc2)c1`, 17.3%; under `CCCNC(=O)c1c(N)n(-c2ccc3c(c2)OCO3)c2nc3ccccc3nc12`, 8.6%.
On to `COC(=O)c1cn(NC(=O)c2cccc(OC)c2)c(=O)c2ccccc12`, for which the displacement is 10.2%.
Next, `Cn1c(=O)c2nnn(/N=C(\c3ccccc3)C3CC3)c2n(C)c1=O`: 0.7%; `COc1cc(/C=C(/C#N)c2ccc(C)cc2)ccc1Oc1ccc([N+](=O)[O-])cn1`: -0.7%; `Cc1nnc(NC(=O)NC(C)N2C(=O)C3C4C=CC(C4)C3C2=O)s1` (stereo not drawn): -30.5%.
Under `Cc1cc(S(=O)(=O)Nc2ccccc2C(=O)O)ccc1Cl` stands -4.3%; under `COc1ccc(Cl)cc1C(=O)Nn1c(C)nc2ccccc2c1=O`, -6.8%.
Under `O=C(Nc1ccc(F)cc1F)c1noc2c1CCC2` stands 46.1%; under `COCC(C)n1c(C)cc(C(=O)COC(=O)c2nc3nc(C)cc(C)n3n2)c1C` (stereo not drawn), 9.9%; under `O=C(Cc1ccc(Cl)cc1)Nc1ccc(N2CCCC2)cc1`, -84%.
For the molecule `CCCC(=O)Nc1cccc(-c2nc3cc(C)c(C)cc3o2)c1`, the displacement is -1.8%.
Next, `CCC(=O)c1cc(-c2nc3ccccc3n2C)n(C)c1`: 3.7%; `O=C1CCCC2=C1C(c1ccco1)Nc1ccc(C(=O)c3ccccc3)cc1N2` (stereo not drawn): 22.2%; `COC(=O)c1oc2ccc(Br)cc2c1NC(=O)c1ccccc1`: -10.4%.
Next, `Cc1ccc(S(=O)(=O)N2CCN(C3CCN(Cc4ccccc4)CC3)CC2)cc1`: 6.6%; `O=c1[nH][nH]c2nc(C(F)(F)F)cc(C(F)(F)F)c12`: -9.8%.
